# IP6K1 inhibitor: blocks human inositol hexakisphosphate kinase 1 | IP6K1 kinase, ADP-Glo luminescence, 2 h; stronger effect = lower value | activity change, % (series mostly up to about 58 µM) | 140,000 compounds, 0.81% hits | AID 1645851; in the data active = activity change below about -25%; note: % is set by controls: 0 for no effect and ±100 for the full control effect
# Target sequence (Q92551 whole entry, looked up): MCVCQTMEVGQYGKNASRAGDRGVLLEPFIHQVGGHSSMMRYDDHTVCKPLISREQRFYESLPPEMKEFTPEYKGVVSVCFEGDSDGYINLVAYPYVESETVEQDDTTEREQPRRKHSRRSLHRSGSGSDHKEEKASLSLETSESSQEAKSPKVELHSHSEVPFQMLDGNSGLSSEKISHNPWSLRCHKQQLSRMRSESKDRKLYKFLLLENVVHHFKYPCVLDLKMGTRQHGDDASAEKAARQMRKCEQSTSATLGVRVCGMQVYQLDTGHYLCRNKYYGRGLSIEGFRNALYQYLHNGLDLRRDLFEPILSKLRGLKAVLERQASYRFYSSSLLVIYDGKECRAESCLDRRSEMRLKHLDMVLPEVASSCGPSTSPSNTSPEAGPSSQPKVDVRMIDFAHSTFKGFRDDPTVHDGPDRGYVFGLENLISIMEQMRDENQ
#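 ADP-Glo luminescence measures ADP made by human IP6K1 during a 2 h RT reaction with ATP/IP6 (mix at 1.3 mM/130 uM); top library doses 57.5 and 19.1 uM final.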
# SNCA viab count: cell viability loss counter-screen | HEK-293-SNCA-luc viability, GF-AFC fluorescence, 24 h | Potency, µM (highest dose often 57.1 µM), for the others: at the top dose activity change, negative = cytotoxicity, actives largely listed as cytotoxic | 150,000 compounds, 0.12% hits;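 note: potency is the fitted concentration of half-maximal effect; 0% = DMSO-treated cells and -100% = medium-only wells without cells; nearly all actives have a fitted effect of over 30% in size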
#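 HEK-293-SNCA-luc cells (1500/well) plated 24 h, then exposed 24 h to a dilution series; GF-AFC added 30 min at 37C, fluorescence 405/540 nm; normalised to medium-only and DMSO wells, Hill fit.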
# KDM5B inhibitor: blocks human KDM5B histone demethylase activity; Q9UGL1; KDM5B demethylase, FDH-coupled NADH fluorescence (FDH is formaldehyde dehydrogenase); Potency, µM (titrated, usually from 57.7 µM), actives largely listed as inhibitors; 220,000 compounds, 2.6% hits; AID 1347165; note: potency is the fitted concentration of half-maximal effect; 0% is about no effect; nearly all actives have a fitted effect of over 70% in size
#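 Measured: NADH fluorescence change, 30 min, RT. System: KDM5BΔAP 200 nM final, H3K4me3 peptide, α-KG, Fe(II), ascorbate, NAD⁺ plus FDH, pH 7.5 HEPES. Compounds: titrated, 10 min pre-incubation with enzyme.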
# SNCA expr inh: SNCA gene expression inhibition | 140,000 compounds, 0.17% hits | AID 1671194 | Potency, µM (series often up to 57.2 µM), for the others: at the top dose activity change, negative = inhibition, most hits filed as inhibitors | HEK-293 SNCA-luciferase knock-in, luminescence, 24 h;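 note: potency is the fitted concentration of half-maximal effect; plate controls were DMSO cells for no effect and cell-free wells for full effect; nearly all actives have a fitted effect of over 45% in size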
# * hit, by the source's call; i = inactive; ? = inconclusive; . = no result shown; ! = not active in a repeat; [ ] = remark or other dose. Rows were chosen to be rich in hits. Some 2.9% of all compounds tested hit in one or more screens of this group. Unless noted, calls come from the whole dose curve; as a rule, active = well fitted curve in the direction sought with a large enough effect; inconclusive = small, poorly fitted or top-dose-only effect, or another doubt; inactive = no such curve, though single readings can be large; an effect the other way counts as inactive or inconclusive.
SMILES,IP6K1 inhibitor,SNCA viab count,KDM5B inhibitor,SNCA expr inh
CC(C)N(Cc1cccc(N2CCN(C(=O)c3c(Cl)cccc3Cl)CC2)c1F)[S+](C)(=O)[O-],-13.8,.,.,.
CN1Cc2cccn2CC1CNC(=O)c1ccco1 (stereo not drawn),-2.5,11.1%,28.2µM*,5.3%
O=C(Nc1ccc(Cl)cc1)N1CCCN(c2ccc3nnc(-c4ccccc4)n3n2)CC1,8.7,.,.,.
C#CCNC(=O)c1nc(C(C)(C)C)c2ccccn12,-8.2,-0.7%[87.6 µM],112µM*,2.5%[87.6 µM]
CN(C)CCNC(=O)c1ccc2c(c1)C1(CCCN(CC3CC3)C1)CN2C (stereo not drawn),6.8,-15.6%[87.6 µM],35.5µM*,10.8%[87.6 µM]
COc1ccc(CN(C(=O)c2ccco2)c2ccc(CC(=O)NCc3ccc(F)cc3)cc2)cc1,6.2,-27.5%,?,?
CCn1c(=O)c2ccnn2c2ccc(C(=O)NCc3ccc(OC)cc3OC)cc21,7.9,2.0%,?,-13.7%
CC(C)(C)OC(=O)COC(=O)c1cccnc1Nc1ccccc1F,.,.,i,.
O=C(NC1CCCc2c1[nH]c1ccccc21)c1n[nH]c2c1CCC2 (stereo not drawn),-13.2,-3.1%,?,41.2%
O=C(NCCc1ccc(Cl)cc1)c1ccc2nnc(-c3ccc(F)cc3)n2c1,5.7,3.9%,.,-1.9%
COCCNc1ncc(-c2cccc(N[S+](C)(=O)[O-])c2)c2c1OCC2,-6.1,-1.2%[87.6 µM],35.5µM*,101.2%[87.6 µM]
COC(=O)c1ccc(OCc2ccccc2C#N)c(OC)c1,.,.,i,.
COCCNC(=O)c1ccc2c(c1)NC(C)(COc1ccc(OC)cc1)CO2 (stereo not drawn),-8.7,15.6%[87.6 µM],35.5µM*,-5.7%[87.6 µM]
Cc1nc(N(C)C)ncc1C(=O)N1CCN(c2ccccc2C#N)CC1,4.5,-4.2%,28.2µM*,15.5%
Cc1ccc(NC(=O)CC(c2cccc(F)c2)n2cccc2)cc1N(C)C (stereo not drawn),.,.,i,.
CN(Cc1ccccc1)C(=O)CCNc1c(-c2cccc(F)c2)nc2cnccn12,21.9,?,25.1µM*,29.8%
CC(NC(=O)C1CCCO1)C(=O)N1CCN(c2ccccn2)CC1 (stereo not drawn),25.2,8.2%,25.1µM*,-16.5%
Cn1cc(-c2cc(=O)c3ccnc(-c4cccc5[nH]ccc45)c3o2)cn1,-16.8,-2.6%[87.6 µM],i,59.2%[87.6 µM]
CC(C)c1noc(-c2ccn3c(CNC(=O)c4ccoc4)nnc3c2)n1,-9.8,4.9%,28.2µM*,-11.6%
COCCN1C(=O)c2ccccc2C(C(=O)NCCc2c[nH]c3ccccc23)C12CCCC2 (stereo not drawn),0.8,-18.3%,22.4µM*,-21.2%
Cc1cc(=O)oc2cc3occ(-c4ccc(-c5ccccc5)cc4)c3cc12,.,.,i,.
c1ccc(-c2nc3ncccc3[nH]2)nc1,0.1,11.9%[87.6 µM],31.6µM*!,83.4%[87.6 µM]
CC(=O)N1CCN(c2cc(-c3noc([C@@H]4CCCN4Cc4ccc(CO)o4)n3)ccn2)CC1,12.0,-3.5%,28.2µM*,-9.9%
Cc1ccc(-c2noc(-c3ccc(N4CCC(C)CC4)c([N+](=O)[O-])c3)n2)cc1,-6.7,-0.1%,i,16.9%
C=CCSCC(=O)NCC1(c2cccc(Cl)c2)CCOCC1,.,.,i,.
SMILES,IP6K1 inhibitor,SNCA viab count,KDM5B inhibitor,SNCA expr inh
Cc1ccc(-c2cc3c(ccn3C)c(C(=O)NCc3cccnc3)n2)cn1,6.6,-9.3%[87.6 µM],i,59.9%[87.6 µM]
COc1ccc(S(=O)(=O)Nc2nc3ccccc3nc2NCCC(C)C)cc1,.,.,i,.
CC(c1ccc(F)cc1)n1c(-c2cnccn2)n[nH]c1=S (stereo not drawn),.,.,i,.
CCN(CC)c1cc(CCC(=O)NCCCN2CCN(C)CC2)ccn1,1.6,-7.1%,25.1µM*,25.6%
O=C(Nc1ccc(F)c(Cl)c1)c1cc2n(n1)CC(c1ccc(Cl)cc1)OC2 (stereo not drawn),11.3,-2.4%,25.1µM*,0.4%
Cc1ccc(NC(=O)CC2CCCN(c3cnn(CC4CC4)c(=O)c3)C2)c(C)c1 (stereo not drawn),-4.6,1.1%,i,-7.3%
CN(Cc1cncs1)C1CCc2ccccc21 (stereo not drawn),-5.3,10.4%[87.6 µM],i,29.4%[87.6 µM]
CCN(CC)CC1CCN(C(=O)c2cc3cccc([N+](=O)[O-])c3[nH]2)CC1,.,.,i,.
CCOc1ccc(NC(=O)N2CCc3c(c4ccccc4n3C)C2)cc1,-4.2,-1.8%,25.1µM*,-8.3%
CCn1cnnc1CC1CCCN(C(=O)c2cccc(F)c2)C1 (stereo not drawn),8.4,14.0%,.,27.4%
Cc1ccc(-c2noc(-c3cc4cccc(O)c4oc3=O)n2)cc1,.,.,i,.
Cc1ccc2oc([C@H]3CCN(Cc4cccc(Cl)c4)C3)nc2c1,17.8,14.2%[87.6 µM],?,71.6%[87.6 µM]
Cc1cc(C(F)(F)F)nn1CCc1nnc(Nc2ccn(Cc3ccccc3Cl)n2)s1,.,.,i,.
COc1cccc(C(=O)N[C@@H]2CN(c3ncccn3)C[C@H]2CN(C)C)c1C,6.6,-5.5%,31.6µM*,-4.9%
Cc1ccc(/C=C/c2nc3ccccc3n2S(=O)(=O)c2cccc(Cl)c2)cc1,-51.3*,-12.9%,?,?
CCCOc1nccnc1NC1CCN(S(=O)(=O)C2CC2)CC1,-3.2,11.2%,15.8µM*,?
Cc1ccc(C)c([S+](=O)([O-])c2nnn3c2nc(NC2CC2)c2ccccc23)c1,2.3,-20.4%,79.4µM*,4.5%
Cc1cnc(C(=O)N2CCCC(c3nc(C4CCOCC4)no3)C2)cn1 (stereo not drawn),6.2,0.0%,31.6µM*,-14.4%
O=C(c1nc2cccnc2n(C2CC2)c1=O)N1CCN(C(=O)C2CC2)CC1,14.8,11.5%,.,-25.2%
COc1cccc(NC(=O)N2CC[C@@H](CC(=O)O)[C@@H](CC3=NCCc4cc(OC)c(OC)cc43)C2)c1,-3.4,1.3%,i,13.8%
CC1=C[C@@H](CN(C)C)[C@H](C(C)C)C[C@H]1Cc1nc2c(C)cccc2[nH]1,2.4,-19.4%[87.6 µM],i,-2.8%[87.6 µM]
CCc1nc2c(=O)n(CC(=O)N3CCN(c4cccc(C)c4C)CC3)nc(C)c2s1,29.9,2.7%,i,-30.6%
CCC(C(=O)Nc1ccc2c(c1)CN(Cc1ccccc1OC)C(=O)C(C)O2)c1ccccc1 (stereo not drawn),14.1,-5.1%,i,-10.3%
COCCNC(=O)c1ccc2c(c1)N(C)C(CC(=O)Nc1ccccc1)CO2 (stereo not drawn),8.1,-1.3%,31.6µM*,1.2%
O=C(NCc1ccccc1)c1ccccc1OC1CN(Cc2ccc(F)cc2)C1,-6.0,?,i,?
CN(C)C(=O)Cc1c[nH]c2ncc(-c3cnn(C)c3)cc12,-14.9,-3.8%[87.6 µM],39.8µM*,11.0%[87.6 µM]
Cc1nn2c(c1-c1ccnn1C(C)C)N(Cc1ccc(C(=O)O)s1)CCC2,1.2,?,25.1µM*,?
COc1nccnc1NC1CCN(C(=O)NCCc2ccccc2)CC1,-9.5,-0.8%,?,33.0%
Cc1cccc(-c2ccc(C=O)cc2)c1,-15.1,6.8%[87.6 µM],44.7µM*,-1.9%[87.6 µM]

# Screening data (PubChem)
